Where “and” joins values, the source holds several entries; their conditions need not be identical. Equal entries are not always repeated. Results filed as inconclusive are left out. Calls of active or inactive are those of the source. Unless noted, calls follow the shape of the dose curve; as a rule, active = well fitted curve in the direction sought with a large enough effect in the repeat runs; inconclusive = weak or mixed curves; inactive = no such curve, though single readings can be large; an effect the other way counts as inactive or inconclusive.

The values below come from PubChem BioAssay (Tox21).

Assay [1] is described as follows: qHTS assay for small molecules that induce genotoxicity in human embryonic kidney cells expressing luciferase-tagged ATAD5 (AID 651632). Also: nearly all actives have a fitted effect of over 15% in size. Also: potency is read from the fitted curve at half-maximal effect. A digest of the protocol: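 ATAD5-luc HEK293T, 2,000 cells/well; cpd or DMSO pin-transferred; 16 hr, 37C/5% CO2; Amplite 30 min RT; luminescence.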
Background: In qHTS, concentration-response curves come from the screen itself.

Assay [2] in a line: qHTS assay for small molecule agonists of the p53 signaling pathway - cell viability (AID 651633; calls by dose curve; also: nearly all actives have a fitted effect of over 30% in size; also: potency is read from the fitted curve at half-maximal effect). A digest of the protocol:
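Viability counter-read: CellTiter-Glo luminescence (30 min, room temperature) in the same p53RE-bla plates. These plates had been exposed to compounds for 16 h at 37 C.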

A short description of assay [3]: qHTS assay for small molecules that induce genotoxicity in human embryonic kidney cells expressing luciferase-tagged ATAD5 - cell viability (AID 651634; calls by dose curve; also: nearly all actives have a fitted effect of over 25% in size; also: potency is read from the fitted curve at half-maximal effect). A digest of the protocol:
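Fluorescence from CellTiter-Fluor, reporting protease activity within live cells, served as the viability read-out. HEK293T cells carrying luciferase-tagged ATAD5 had been treated with compound for 15.5 hr at 37C.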

Assay [4] is described as follows: qHTS assay for small molecule disruptors of the mitochondrial membrane potential - cell viability (AID 720634; calls by dose curve; also: nearly all actives have a fitted effect of over 20% in size; also: potency is read from the fitted curve at half-maximal effect). A digest of the protocol:
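Cells: HepG2, 2,000/well, attached overnight. Compound 1 hr, 37 C/5% CO2. +m-MPI dye, +CellTiter-Glo 30 min RT. Readout: luminescence (ATP).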

Assay [5] can be described thus: qHTS assay to test for compound auto fluorescence at 590 nm (red) in HepG2 cells (AID 720674). A digest of the protocol: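 We screened compounds on adherent HepG2 cells, incubating them for an hour at 37 C in 5% CO2 before reading emission at 590 nm under 540 nm excitation; values reflect equivalence to Rose Bengal sodium fluorescence.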
The nature of assay [6]: qHTS assay to test for compound auto fluorescence at 460 nm (blue) in HEK293 cells (AID 720678). Also: potency is read from the fitted curve at half-maximal effect. A digest of the protocol:
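HEK293 cells (2,000 per well, medium with 10% dialyzed FBS) attached for 4-5 hr at 37C, then received compound and stood overnight at 37C, 5% CO2. Blue fluorescence was read at Ex/Em 405/460 nm and expressed relative to triamterene.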

A short description of assay [7]: qHTS assay to test for compound auto fluorescence at 590 nm (red) in HEK293 cells (AID 720679). A digest of the protocol: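 HEK293 cells (2,000/well, medium with 10% dialyzed FBS) attached for 4-5 hr at 37C, received 23 nL compound and were incubated overnight at 37C, 5% CO2. Red fluorescence was then read at 540/590nm Ex/Em, referenced to Rose Bengal sodium.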
The nature of assay [8]: qHTS assay to test for compound auto fluorescence at 535 nm (green) in HEK293 cells (AID 720680).
Assay [9] is described as follows: qHTS assay to test for compound auto fluorescence at 460 nm (blue) in HEK293 cell free culture (AID 720681). Also: potency is read from the fitted curve at half-maximal effect. A digest of the protocol: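 Blue fluorescence (Ex 405/Em 460 nm, triamterene-equivalent) was read immediately after pin transfer of compound or DMSO into medium (DMEM, 10% FBS) without cells.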
Assay [10] can be described thus: qHTS assay to test for compound auto fluorescence at 535 nm (green) in HEK293 cell free culture (AID 720682). A digest of the protocol: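 Each library compound, or DMSO control, is added by pintool to medium alone, comprising DMEM and 10% FBS. Emission at 535 nm following 485 nm excitation is quantified against fluorescein.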
The nature of assay [11]: qHTS assay to test for compound auto fluorescence at 590 nm (red) in HEK293 cell free culture (AID 720683). A digest of the protocol: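 Red-channel autofluorescence of compounds in culture medium (DMEM, 10% FBS), no cells, measured at 540/590 nm. Rose Bengal sodium is the reference fluorophore for equivalence.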
Assay [12] in a line: qHTS assay to test for compound auto fluorescence at 460 nm (blue) in HepG2 cell free culture (AID 720685). Also: potency is read from the fitted curve at half-maximal effect. A digest of the protocol:
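Compound (23 nL) or DMSO pinned into cell-free MEM with 10% FBS; blue fluorescence read at 405/460 nm excitation/emission, expressed as auto-fluorescence equivalency to triamterene.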

Assay [13] in a line: qHTS assay to test for compound auto fluorescence at 535 nm (green) in HepG2 cell free culture (AID 720686).
Assay [14] in a line: qHTS assay to test for compound auto fluorescence at 460 nm (blue) in HepG2 cells (AID 720687). Also: potency is read from the fitted curve at half-maximal effect. A digest of the protocol: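 Blue-channel autofluorescence (Ex/Em 405/460 nm, triamterene-equivalent) was measured after 1 hr compound exposure at 37 C, 5% CO2. Cells were HepG2, plated overnight at 37 C in MEM plus 10% FBS.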
Assay [15] addresses Glucocorticoid receptor (Homo sapiens) (UniProt P04150). Briefly: qHTS assay to identify small molecule agonists of the glucocorticoid receptor (GR) signaling pathway (AID 720691; active = well fitted activation curve with a large enough effect in the signal ratio in the repeat runs, not every such curve was filed as active; the % refers to the signal ratio). The following applies: GR-bla HeLa, beta-lactamase reporter ratio, 18 h; activation: at 62.4 µM (top of the series). A digest of the protocol:
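Fluorescence intensity from LiveBLAzer B/G FRET substrate (2 h, room temperature) reports beta-lactamase expression driven by the glucocorticoid response element in GR-bla HeLa cells after 18 h compound exposure at 37 C.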

Assay [16] has the same target. Briefly: qHTS assay to identify small molecule antagonists of the glucocorticoid receptor (GR) signaling pathway (AID 720692; active = well fitted inhibition curve with a large enough effect in the signal ratio in the repeat runs, not every such curve was filed as active; the % refers to the signal ratio). A digest of the protocol:
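HeLa GR-bla cells; cmpd + dex 5 nM final, 18 h 37 C; LiveBLAzer B/G FRET substrate 2 h RT; fluorescence intensity read. Antagonist mode, qHTS.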

A short description of assay [17]: qHTS assay for small molecule disruptors of the mitochondrial membrane potential (AID 720635). Also: potency is read from the fitted curve at half-maximal effect. A digest of the protocol:
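Mitochondrial membrane potential tracked with Mito-MPS dye, red aggregates (ex 540/em 590 nm) against green monomers (ex 490/em 535 nm). Compound treatment 1 hr at 37C, dye 30 min in HepG2.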

Assay [18] is described as follows: qHTS assay to test for compound auto fluorescence at 535 nm (green) in HepG2 cells (AID 720675).
Assay [19] in a line: qHTS assay to test for compound auto fluorescence at 590 nm (red) in HepG2 cell free culture (AID 720684). A digest of the protocol: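 Steps: dispense MEM/10% FBS medium, no cells; pin compound or DMSO vehicle; read red channel, Ex/Em 540/590 nm. Output given as Rose Bengal sodium equivalents.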
Tags tell the direction and shape of the fitted curve or compound fluorescence and quenching.

Glucocorticoid receptor (Homo sapiens), sequence (P04150 whole entry, looked up): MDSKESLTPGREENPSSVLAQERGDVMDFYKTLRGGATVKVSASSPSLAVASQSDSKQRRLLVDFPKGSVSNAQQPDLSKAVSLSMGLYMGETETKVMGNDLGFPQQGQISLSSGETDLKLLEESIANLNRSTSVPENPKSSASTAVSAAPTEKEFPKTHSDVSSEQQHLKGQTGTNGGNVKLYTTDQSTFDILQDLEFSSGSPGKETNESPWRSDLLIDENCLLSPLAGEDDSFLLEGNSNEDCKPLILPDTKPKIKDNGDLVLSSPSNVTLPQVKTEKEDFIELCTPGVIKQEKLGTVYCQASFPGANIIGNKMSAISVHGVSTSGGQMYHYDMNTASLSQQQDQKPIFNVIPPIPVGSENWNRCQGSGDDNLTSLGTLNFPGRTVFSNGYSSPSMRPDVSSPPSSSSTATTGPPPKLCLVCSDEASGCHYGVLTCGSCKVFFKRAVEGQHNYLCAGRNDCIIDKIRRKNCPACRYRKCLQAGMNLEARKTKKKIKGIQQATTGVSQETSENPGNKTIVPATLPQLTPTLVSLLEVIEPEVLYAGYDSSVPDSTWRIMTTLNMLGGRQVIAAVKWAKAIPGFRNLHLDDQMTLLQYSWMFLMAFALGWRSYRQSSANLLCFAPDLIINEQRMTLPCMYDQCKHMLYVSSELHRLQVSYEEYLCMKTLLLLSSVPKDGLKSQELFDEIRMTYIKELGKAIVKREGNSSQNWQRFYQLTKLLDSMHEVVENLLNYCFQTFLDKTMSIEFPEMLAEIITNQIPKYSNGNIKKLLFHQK

For the compound `CCSCC`, the Potency result in [1], in [2], in [3], in assay [4], in [6] and in [9] was “inactive” throughout. Moreover, the Potency entry in assay [12], in [13], in assay [14], in [15] and in assay [16] was “inactive” throughout. Besides, the call in [5], in assay [7], in assay [8], in [10] and in assay [11] was inactive.

For the compound `CCCCCCCC[N+](C)(C)CCCCCCCC`, the Potency result in assay [1], in [2], in [3], in assay [4], in assay [18] and in [6] was “inactive” each time. Besides, the Potency entry in [9], in [12], in assay [13], in [14] and in assay [15] was “inactive” throughout. Also, in assay [17], the Potency was 21.1 µM (active) and 23.7 µM (active). Further, the result in assay [5], in assay [7], in [8], in assay [11] and in [19] was inactive.

For the compound `CON=C1C[C@]2(C[C@@H]3C[C@@H](C/C=C(\C)C[C@@H](C)/C=C/C=C4\CO[C@@H]5[C@H](O)C(C)=C[C@@H](C(=O)O3)[C@]45O)O2)O[C@H](/C(C)=C/C(C)C)[C@H]1C`, the Potency result in assay [1], in assay [4], in assay [18], in assay [6], in assay [9] and in [12] was “inactive” each time. The Potency entry in assay [13] and in [14] was “inactive” throughout. Also, the Potency was 11.9 µM (active) and 8.41 µM (active) in assay [2]; 11.9 µM (active) and 8.41 µM (active) in assay [3]; 13.3 µM (active) in [17]. Moreover, the compound was called inactive in [5], in assay [7], in assay [8], in assay [10], in assay [11] and in assay [19].

Consider `O=[N+]([O-])c1ccc(O)c2ncccc12`, for which the Potency entry in assay [1], in assay [4], in assay [6], in assay [9], in assay [12] and in [14] was “inactive” throughout. Also, the Potency was 26.6 µM (active) in assay [2], 21.1 µM (active) in assay [3] and 6.68 µM (active) in [17]. Besides, the outcome in [5], in [7], in assay [8], in assay [10], in assay [11] and in [19] was inactive.

Take `C[C@H]1O[C@@H](O[C@H]2CC[C@@]3(C)[C@H](CC[C@@H]4[C@@H]3C[C@@H](O)[C@]3(C)[C@@H](C5=CC(=O)OC5)CC[C@]43O)C2)C[C@H](O)[C@@H]1O[C@H]1C[C@H](O)[C@H](O[C@H]2C[C@H](O)[C@H](O[C@@H]3O[C@H](CO)[C@@H](O)[C@H](O)[C@H]3O)[C@@H](C)O2)[C@@H](C)O1`: the Potency entry in assay [1], in assay [4], in [18], in [6], in assay [9] and in assay [12] was “inactive” each time. Also, the Potency entry in [14] and in assay [15] was “inactive” each time. The Potency in [2] was 0.168 µM (active); in [3], 0.531 µM (active); in assay [17] it was 1.68 µM (active). The call in [5], in assay [7], in assay [8], in [10] and in [11] was inactive.

With `CC(C)c1ccc2sc3ccccc3c(=O)c2c1`, the Potency in [1] is 4.33 µM (active); in assay [4] it was 34.4 µM (active); in [17], 48.6 µM (active). The Potency entry in assay [2], in assay [3], in [18], in assay [13], in assay [15] and in [16] was “inactive” throughout. Moreover, the result in assay [5], in assay [7], in [8] and in assay [11] was inactive.

Take `O=C1c2ccccc2-c2n[nH]c3cccc1c23`: the Potency entry in assay [1], in assay [2], in assay [3], in assay [4], in [18] and in assay [13] was “inactive” throughout. Further, the Potency in [17] is 0.784 µM (active); in assay [6] it was 12.6 µM [fluorescent] (active); in assay [9], 14.1 µM (active); in [12] it was 12.6 µM [fluorescent] (active); in assay [14], 14.1 µM [fluorescent] (active). For the same compound, the result in [5], in assay [7], in [8], in [10], in assay [11] and in assay [19] was inactive.

For `O=C1CCC(c2ccc(-n3ccnc3)cc2)=NN1`, the Potency result in assay [1], in [2], in assay [3], in [4], in [17] and in assay [18] was “inactive” each time. In addition, the Potency result in [6], in assay [9], in assay [12], in [13], in assay [14] and in assay [15] was “inactive” in each case. The call in assay [5], in [7], in assay [8], in [10], in assay [11] and in [19] was inactive.
